Laboratory results reported in PubChem BioAssay.
Calls of active or inactive are those of the source.

How the values were obtained:
[1] = optical density shifts of acrAB sulA E. coli – strain DRC41, OD650, 48 h, E. coli filamentation inducer project, primary screen (AID 1152); details: higher = more signal, called active from +8 up or from −8 down;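 note: E. coli MC1000 strain DRC41 lacking acrAB efflux pump and sulA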
[2] = probe aLefty1 binding on compound microarray – biochemical, small-molecule microarray, 635/667 nm fluorescence, primary screen (AID 1153); details: higher = more signal;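 note: score merges spot fluorescence with signal-to-noise ratio from the scanned slide images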
[3] = plasmodial surface anion channel blockers, osmotic lysis – cell-based, P. falciparum Indochina, OD700, 1 h, primary screen (AID 1154); details: P. falciparum Indochina infected RBC osmotic lysis, higher = more signal, called active from +8 up or from −8 down
[4] = plasmodial surface anion channel blockers, osmotic lysis – cell-based, P. falciparum Indochina, OD700, 2 h, primary screen (AID 1155);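 note: lysis reports solute entry through the parasite surface anion channel PSAC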; details: P. falciparum Indochina infected erythrocytes, higher = more signal, called active from +8 up or from −8 down
[5] = changes in parasitized red cell lysis, either direction – P. falciparum Indochina, OD700, 3 h, PSAC antagonist project, primary screen (AID 1156); details: P. falciparum-infected erythrocytes, osmotic lysis, higher = more signal, called active from +8 up or from −8 down
[6] = plasmodial surface anion channel blockers, osmotic lysis – cell-based, P. falciparum Indochina, OD700, 18 h, primary screen (AID 1157); details: P. falciparum Indochina infected erythrocytes, osmotic lysis OD700, 18 h; higher = more signal, called active from +8 up or from −8 down
[7] = S6 kinase pathway phospho-S6 level changes – cell-based, A549, cytoblot, luminescence, serum-stimulated, primary screen (AID 1158); details: 5 h, higher = more signal;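 note: serum-stimulated A549 lung adenocarcinoma cells; signal is phosphorylated S6 detected by cytoblot immunostaining with HRP secondary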
[8] = target: NADPH oxidase 2 (Homo sapiens) (UniProt P04839); test: compounds shifting NOX2 Amplex Red fluorescence – cell-based, HEK293-NOX2, PMA-stimulated, NOX inhibitor project, primary screen (AID 1159); details: 45 min, higher = more signal, called active from +8 up or from −8 down; note: test concentration not given here
Chain of NADPH oxidase 2 (Homo sapiens) (P04839 whole entry, looked up): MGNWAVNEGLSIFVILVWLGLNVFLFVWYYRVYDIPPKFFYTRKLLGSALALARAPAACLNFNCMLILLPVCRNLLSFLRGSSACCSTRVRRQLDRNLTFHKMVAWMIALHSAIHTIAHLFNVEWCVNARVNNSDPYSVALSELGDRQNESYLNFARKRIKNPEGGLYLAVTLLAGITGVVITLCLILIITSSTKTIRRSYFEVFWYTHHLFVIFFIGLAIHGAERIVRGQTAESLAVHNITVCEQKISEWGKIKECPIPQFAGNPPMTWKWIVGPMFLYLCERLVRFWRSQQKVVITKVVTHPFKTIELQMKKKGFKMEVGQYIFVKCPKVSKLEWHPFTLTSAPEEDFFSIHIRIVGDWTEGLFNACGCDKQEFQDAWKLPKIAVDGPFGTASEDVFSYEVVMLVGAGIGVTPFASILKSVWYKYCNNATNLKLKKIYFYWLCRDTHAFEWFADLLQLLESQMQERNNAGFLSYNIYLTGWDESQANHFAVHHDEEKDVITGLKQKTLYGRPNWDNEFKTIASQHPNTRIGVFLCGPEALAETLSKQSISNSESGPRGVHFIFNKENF

[9] = target: NADPH oxidase 4 (Homo sapiens) (UniProt Q9NPH5); test: compounds shifting NOX4 Amplex Red fluorescence – cell-based, HEK293-NOX4, tetracycline-induced, NOX inhibitor project, primary screen (AID 1160); details: HEK293-NOX4, Amplex Red H2O2 fluorescence, 45 min; higher = more signal, called active from +8 up or from −8 down
Chain of NADPH oxidase 4 (Homo sapiens) (Q9NPH5 whole entry, looked up): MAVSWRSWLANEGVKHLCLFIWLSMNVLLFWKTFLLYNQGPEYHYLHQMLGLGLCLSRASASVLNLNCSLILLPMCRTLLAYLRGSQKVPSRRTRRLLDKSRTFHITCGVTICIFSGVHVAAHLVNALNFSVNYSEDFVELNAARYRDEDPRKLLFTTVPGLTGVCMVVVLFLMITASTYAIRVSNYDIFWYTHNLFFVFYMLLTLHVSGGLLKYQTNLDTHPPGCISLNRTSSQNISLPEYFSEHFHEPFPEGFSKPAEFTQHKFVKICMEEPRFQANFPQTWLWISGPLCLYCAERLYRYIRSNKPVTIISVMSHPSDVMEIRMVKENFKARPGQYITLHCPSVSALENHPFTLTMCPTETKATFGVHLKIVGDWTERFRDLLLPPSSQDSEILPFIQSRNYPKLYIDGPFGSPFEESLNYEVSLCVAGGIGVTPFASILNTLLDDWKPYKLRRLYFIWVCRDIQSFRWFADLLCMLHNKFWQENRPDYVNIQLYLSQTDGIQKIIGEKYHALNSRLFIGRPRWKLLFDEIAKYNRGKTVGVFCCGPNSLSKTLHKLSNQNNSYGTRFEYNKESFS

[10] = target: NADPH oxidase 5 (Homo sapiens) (UniProt Q96PH1); test: compounds shifting NOX5 Amplex Red fluorescence – cell-based, HEK293-NOX5, NOX inhibitor project, primary screen (AID 1161); details: HEK293-NOX5, ionomycin, 45 min, higher = more signal
Chain of NADPH oxidase 5 (Homo sapiens) (Q96PH1 whole entry, looked up): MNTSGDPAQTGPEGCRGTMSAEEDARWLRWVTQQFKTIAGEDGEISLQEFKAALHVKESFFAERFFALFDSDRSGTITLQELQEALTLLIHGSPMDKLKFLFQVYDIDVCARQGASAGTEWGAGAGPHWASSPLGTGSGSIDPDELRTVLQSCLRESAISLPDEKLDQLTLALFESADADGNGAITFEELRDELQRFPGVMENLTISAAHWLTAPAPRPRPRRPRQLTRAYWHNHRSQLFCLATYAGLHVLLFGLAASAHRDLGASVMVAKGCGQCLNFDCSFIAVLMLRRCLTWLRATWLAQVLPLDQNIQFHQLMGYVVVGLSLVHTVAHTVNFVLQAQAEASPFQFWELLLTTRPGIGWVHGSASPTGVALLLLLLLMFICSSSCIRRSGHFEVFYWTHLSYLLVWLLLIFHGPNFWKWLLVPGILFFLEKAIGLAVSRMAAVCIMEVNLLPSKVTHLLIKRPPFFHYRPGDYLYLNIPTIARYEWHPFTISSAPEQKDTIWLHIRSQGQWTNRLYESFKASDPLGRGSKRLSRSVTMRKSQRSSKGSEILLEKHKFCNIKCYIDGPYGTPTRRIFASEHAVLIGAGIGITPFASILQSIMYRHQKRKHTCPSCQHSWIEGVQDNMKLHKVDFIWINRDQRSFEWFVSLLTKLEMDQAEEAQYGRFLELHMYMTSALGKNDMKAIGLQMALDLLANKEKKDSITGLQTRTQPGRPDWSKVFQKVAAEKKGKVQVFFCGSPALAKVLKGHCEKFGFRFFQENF

[11] = compound effects on lung adenocarcinoma cell viability – A549, calcein-AM fluorescence, 48 h, basal, profiling panel (AID 1162); details: higher = more signal; note: test concentration not given here
[12] = compound effects on differentiated 3T3-L1 adipocyte viability – cell-based, 3T3-L1 adipocytes, calcein-AM fluorescence, 48 h, basal, profiling panel (AID 1163); details: 3T3-L1 adipocytes viability, higher = more signal; note: test concentration not given here
[13] = compound effects on hepatocellular carcinoma cell viability – HepG2, calcein-AM fluorescence, 48 h, basal, profiling panel (AID 1164); details: higher = more signal; note: test concentration not given here
[14] = compound effects on multiple myeloma cell viability – MM1S, calcein-AM fluorescence, 48 h, basal, profiling panel (AID 1165); details: higher = more signal;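 note: viability of MM1S multiple myeloma cells under basal unstimulated conditions; test concentration not given here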
[15] = calcein-AM signal in unstimulated myeloma cells – cell-based, calcein-AM fluorescence, 48 h, PK04 Diversity Set, profiling panel (AID 1166); details: RPMI8226 myeloma viability, higher = more signal;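 note: cells grown under basal conditions without added stimulus; test concentration not given here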
[16] = JC-1 mitochondrial signal, unstimulated HepG2 cells – cell-based, JC-1 fluorescence, 24 h, 100 nL compound, profiling panel (AID 1167); details: HepG2 mitochondrial potential, higher = more signal; note: test concentration not given here
[17] = JC-1 mitochondrial signal, unstimulated adipocytes – cell-based, JC-1 fluorescence, 3T3-L1 adipocytes, 24 h, 100 nL compound, profiling panel (AID 1168); details: JC-1 mitochondrial fluorescence, higher = more signal, called active from +8 up or from −8 down; note: test concentration not given here
[18] = JC-1 mitochondrial signal, unstimulated myeloma cells – cell-based, JC-1 fluorescence, RPMI8226, 24 h, 100 nL compound, profiling panel (AID 1169); details: JC-1 mitochondrial potential fluorescence, higher = more signal; note: test concentration not given here
[19] = JC-1 mitochondrial signal, unstimulated MM1S myeloma – cell-based, JC-1 fluorescence, 24 h, 100 nL compound, profiling panel (AID 1170); details: MM1S mitochondrial potential, higher = more signal; note: test concentration not given here
[20] = resazurin metabolic signal in A549 cells – cell-based, resazurin fluorescence, 24 h, PK04 Diversity Set, profiling panel (AID 1171); details: A549 viability, higher = more signal, called active from +8 up or from −8 down; note: test concentration not given here

| SMILES | z-score [1] | composite z-score [2] | z-score [3] | z-score [4] | z-score [5] | z-score [6] | z-score [7] | z-score [8] | z-score [9] | z-score [10] | z-score [11] | z-score [12] | z-score [13] | z-score [14] | z-score [15] | z-score [16] | z-score [17] | z-score [18] | z-score [19] | z-score [20] |
| --- | --- | --- | --- | --- | --- | --- | --- | --- | --- | --- | --- | --- | --- | --- | --- | --- | --- | --- | --- | --- |
| COC(=O)[C@@]1(Cc2ccc(OC)cc2)[C@H]2c3cc(C(=O)N(C)C)n(C)c3C[C@H]2CN1C(=O)c1ccccc1 | -2.89 (inactive) | 1.56 | 1.98 (inactive) | 0.451 (inactive) | 1.07 (inactive) | 1.16 (inactive) | 0.775 | 1.12 (inactive) | 1.77 (inactive) | 2.16 | -1.37 | 0.288 | -1.7 | -2.27 | -2.47 | 2.66 | -0.536 (inactive) | -0.701 | -1.17 | -0.482 (inactive) |
| O=C1c2ccccc2[C@](Cc2ccccc2I)(C(=O)NCCN2CCOCC2)[C@H](c2ccc(CO)cc2)N1C1CCCCC1 | 0.0237 (inactive) | 0.373 | 3.66 (inactive) | 0.814 (inactive) | 0.664 (inactive) | 0.5 (inactive) | -0.164 | 0.155 (inactive) | 0.784 (inactive) | 0.958 | 0.668 | 0.195 | 1.52 | -0.196 | -1.22 | 1.36 | -1.01 (inactive) | -0.385 | -0.96 | -0.112 (inactive) |
| COCCCNC(=O)[C@@]1(C)c2ccccc2C(=O)N(C(C)C)[C@H]1c1ccc(CO)cc1 | -0.794 (inactive) | 0.163 | 0.877 (inactive) | -0.057 (inactive) | 0.386 (inactive) | 0.743 (inactive) | -0.504 | -0.636 (inactive) | 0.43 (inactive) | -0.249 | -0.276 | -0.208 | -0.51 | 0.0651 | 0.532 | 0.043 | 0.304 (inactive) | 0.887 | -0.441 | 0.601 (inactive) |
| C=C(COC)/C(=C/C[C@H](OC(C)=O)c1ccc(CO)o1)c1cc(C(=O)OC)ccc1OC | 0.506 (inactive) | -0.193 | 1.25 (inactive) | -2.29 (inactive) | 0.672 (inactive) | -2.07 (inactive) | 0.873 | -1.85 (inactive) | -1.92 (inactive) | -1.14 | -0.588 | 0.635 | -0.603 | -0.659 | -0.0381 | -0.527 | -0.29 (inactive) | -0.0437 | 0.000891 | -0.369 (inactive) |
| C=CCC(OC(C)=O)[C@@H]1[C@@H](N(Cc2cccc3ccccc23)C(=O)c2ccc(-c3ccccc3)cc2)c2cc(OCCCO)ccc2N1C(=O)c1ccc2ccccc2c1 (stereo not given in full) | -0.495 (inactive) | 0.0153 | 0.135 (inactive) | 0.396 (inactive) | -0.182 (inactive) | 0.0644 (inactive) | 0.174 | -0.608 (inactive) | 0.624 (inactive) | -0.535 | -0.525 | -0.526 | -0.62 | 0.279 | -0.494 | 1.62 | -0.693 (inactive) | -0.011 | -0.000791 | 1.09 (inactive) |
| COCCOC(=O)N1C(=O)[C@@]2(c3cc(C#Cc4ccc(OC)cc4)ccc31)[C@H](c1ccc(OCCO)cc1)N1[C@H](c3ccccc3)[C@H](c3ccccc3)OC(=O)[C@H]1[C@@H]2C(=O)N1CCN(c2ncccn2)CC1 | -0.0791 (inactive) | 0.042 | 5.07 (inactive) | 2.39 (inactive) | 0.738 (inactive) | 1.17 (inactive) | -0.451 | 0.938 (inactive) | -1.34 (inactive) | 0.656 | -0.76 | 0.901 | -0.169 | -0.624 | -0.412 | 0.548 | 2.18 (inactive) | -0.351 | -0.857 | -0.0439 (inactive) |
| CC(=O)NCCCC[C@@H]1NC(=O)[C@H]2C[C@@H](C(=O)NCCCCCCNC(=O)CS)[C@@H](c3ccc(O)cc3)N2C1=O | 0.0783 (inactive) | 0.132 | 4.2 (inactive) | 0.507 (inactive) | 3.45 (inactive) | 0.301 (inactive) | -0.371 | 0.294 (inactive) | -0.187 (inactive) | 0.673 | -0.224 | 0.726 | -1.28 | -0.197 | 0.0535 | -1.33 | 0.184 (inactive) | -0.0883 | -0.213 | -0.689 (inactive) |
| C=CCOC(=O)[C@@H]1[C@H]2C(=O)O[C@H](c3ccccc3)[C@H](c3ccccc3)N2[C@H](c2ccc(OCCOC(=O)[C@@H]3C[C@@H]4C(=O)NCC(=O)N4[C@@H]3c3ccc(O)cc3)cc2)[C@@]12C(=O)Nc1ccc(I)cc12 | 0.0692 (inactive) | -0.404 | 0.894 (inactive) | 0.553 (inactive) | 1.58 (inactive) | 0.398 (inactive) | 0.0971 | 1.46 (inactive) | 0.978 (inactive) | 1.35 | -0.814 | 0.198 | -0.207 | -0.647 | -0.319 | -2.11 | -0.444 (inactive) | -0.972 | -0.919 | 0.994 (inactive) |
| O=C1O[C@H](c2ccccc2)[C@H](c2ccccc2)N2[C@H]1[C@@H](C(=O)N1CCCCCCC1)[C@]1(C(=O)Nc3ccc(C#CC4=CCCCC4)cc31)[C@H]2c1ccc(OCCO)cc1 | 2.72 (inactive) | 2.88 | 10.2 (active) | 0.658 (inactive) | 1.08 (inactive) | -1.25 (inactive) | 2.85 | -0.708 (inactive) | 0.14 (inactive) | -2.05 | -0.733 | 1.67 | -0.103 | -0.0425 | -1.4 | -1.68 | -5.35 (inactive) | -1.02 | -0.729 | -0.0973 (inactive) |
